Experimental data from PubChem BioAssay (NCI).
Compounds without any hit were thinned out: in the full panel of roughly 79,000, 15% have a hit. Calls of active or inactive are those of the source. Cut-off read from the data, not from the text of the source: active = growth inhibition above about 70%; inactive = the rest.

Assay: NCI Yeast Anticancer Drug Screen. Data for the rad18 strain (AID 177)
Details: S. cerevisiae rad18 mutant growth inhibition, stronger effect = higher value
Experimental: Growth inhibition of yeast strains with defined genetic alterations is measured as a screen for potential anti-cancer activity. Selected strains with alterations in DNA damage repair or cell cycle control were exposed to compounds and growth inhibition was measured relative to vehicle treated controls. The strain used in this assay is rad18

Row | SMILES | growth inhibition (at 1.2 µM) | growth inhibition (at 3.7 µM) | growth inhibition (at 11.0 µM) | growth inhibition (at 33.0 µM) | growth inhibition (at 100.0 µM)
1 | BrCc1ccccc1C(c1ccccc1)c1ccccc1 | 25% (inactive) | 89% (active) | 96% (active) | 97% (active) | 96% (active)
2 | Oc1ccccc1N=Cc1ccc(Cl)cc1 | 17% (inactive) | 30% (inactive) | 43% (inactive) | 64% (inactive) | 87% (active)
3 | Cc1cccc(/C=N/NC(=S)N(C)CCc2ccccn2)n1 | 92% (active) | 96% (active) | 98% (active) | 98% (active) | 98% (active)
4 | O=C1NC(c2c(Cl)cccc2Cl)Nc2ccccc21 (stereo not given) | 0% (inactive) | -2% (inactive) | 0% (inactive) | 74% (active) | 93% (active)
5 | Clc1c(Cl)c(Cl)c2n[nH]nc2c1Cl | -29% (inactive) | -38% (inactive) | -25% (inactive) | 4% (inactive) | 57% (inactive)
6 | CN(C)c1ccc(/C=C/c2ccnc3ccccc23)cc1N | -4% (inactive) | -3% (inactive) | -8% (inactive) | 11% (inactive) | 32% (inactive)
7 | CCOC(=O)Nc1ccc2c(c1)Cc1ccccc1-2 | -11% (inactive) | -7% (inactive) | -4% (inactive) | -6% (inactive) | -10% (inactive)
8 | Cc1nc2c(ncn2CCO)c(=O)[nH]1 | -38% (inactive) | -32% (inactive) | -9% (inactive) | -35% (inactive) | -36% (inactive)
